# Source: the supplement of paper PMC8728848
# This excerpt belongs to a sample that is enriched for the strongest signals.
# B1: rCNL (Clitocybe nebularis), B2ZRS9 (protein)
# chain: SITPGTYNITNVAYTNRLIDLTGSNPAENTLIIGHHLNKTPSGYGNQQWTLVQLPHTTIYTMQAVNPQSYVRVRDDNLVDGAALVGSQQPTPVSIESAGNSGQFRIKIPNLGLALTLPSDANSTPIVLGEVDETSTNQLWAFESVSAV
# How the values were obtained:
# Experiment in all cases: glycan array binding signal (z-score within array); higher = stronger binding
# Conditions in all cases: glycan notation: IUPAC condensed, linker removed
# [1] = biological target: Fuc(a1-2)Gal(b1-4)GlcNAc(b1-2)Man(a1-3)[Fuc(a1-2)Gal(b1-4)GlcNAc(b1-2)Man(a1-6)]Man(b1-4)GlcNAc(b1-4)[Fuc(a1-6)]GlcNAc
# Summary of the method: (§1)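 Glycan array data came from 3228 arrays in the Consortium for Functional Glycomics database, and only arrays with an available protein sequence were kept. Glycan names were put into IUPAC-condensed notation, and columns mapping to the same glycan were averaged. The binding signal is a within-array Z-score, averaged across arrays of one protein sequence run at different concentrations or buffers and across linkers. A negative Z-score can be read as non-binding.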
# [2] = biological target: Fuc(a1-2)[Gal(a1-3)]Gal(b1-3)GalNAc
# Summary of the method: as §1
# [3] = biological target: Fuc(a1-2)[Gal(a1-3)]Gal(b1-4)GlcNAc(b1-2)Man
# Summary of the method: as §1
# [4] = biological target: Fuc(a1-2)[GalNAc(a1-3)]Gal(b1-3)GalNAc(a1-3)[Fuc(a1-2)]Gal(b1-4)GlcNAc
# Summary of the method: as §1
# [5] = biological target: Fuc(a1-2)[GalNAc(a1-3)]Gal(b1-4)GlcNAc
# Summary of the method: as §1
# [6] = biological target: Fuc(a1-2)[GalNAc(a1-3)]Gal(b1-4)GlcNAc(b1-2)Man
# Summary of the method: as §1
# [7] = biological target: Fuc(a1-2)[GalNAc(a1-3)]Gal(b1-4)GlcNAc(b1-2)Man(a1-3)[Fuc(a1-2)[GalNAc(a1-3)]Gal(b1-4)GlcNAc(b1-2)Man(a1-6)]Man(b1-4)GlcNAc(b1-4)GlcNAc
# Summary of the method: as §1
# [8] = biological target: Fuc(a1-2)[GalNAc(a1-3)]Gal(b1-4)GlcNAc(b1-3)Gal(b1-4)GlcNAc
# Summary of the method: as §1
# [9] = biological target: Fuc(a1-2)[GalNAc(a1-3)]Gal(b1-4)GlcNAc(b1-3)Gal(b1-4)GlcNAc(b1-3)Gal(b1-4)GlcNAc
# Summary of the method: as §1
# [10] = biological target: Fuc(a1-3)[Gal(b1-4)]GlcNAc
# Summary of the method: as §1
# [11] = biological target: Gal(a1-3)Gal
# Summary of the method: as §1
# [12] = biological target: Gal(a1-3)Gal(b1-3)[Fuc(a1-4)]GlcNAc(b1-2)Man(a1-3)[Gal(a1-3)Gal(b1-3)[Fuc(a1-4)]GlcNAc(b1-2)Man(a1-6)]Man(b1-4)GlcNAc(b1-4)GlcNAc
# Summary of the method: as §1
# [13] = biological target: Gal(a1-3)Gal(b1-4)GlcNAc
# Summary of the method: as §1
# [14] = biological target: Gal(a1-3)Gal(b1-4)GlcNAc(b1-3)GalNAc
# Summary of the method: as §1
# [15] = biological target: Gal(a1-4)Gal(b1-3)GlcNAc(b1-2)Man(a1-3)[Gal(a1-4)Gal(b1-3)GlcNAc(b1-2)Man(a1-6)]Man(b1-4)GlcNAc(b1-4)GlcNAc
# Summary of the method: as §1
# [16] = biological target: Gal(a1-4)Gal(b1-4)Glc
# Summary of the method: as §1
# [17] = biological target: Gal(b1-3)GalNAc(b1-4)Gal(b1-4)Glc
# Summary of the method: as §1
# [18] = biological target: Gal(b1-3)GlcNAc(a1-3)Gal(b1-4)GlcNAc
# Summary of the method: as §1
# [19] = biological target: Gal(b1-3)GlcNAc(b1-3)Gal(b1-4)GlcNAc(b1-3)Gal(b1-4)GlcNAc(b1-2)[Gal(b1-3)GlcNAc(b1-3)Gal(b1-4)GlcNAc(b1-3)Gal(b1-4)GlcNAc(b1-6)]Man(a1-6)[Gal(b1-3)GlcNAc(b1-3)Gal(b1-4)GlcNAc(b1-3)Gal(b1-4)GlcNAc(b1-2)Man(a1-3)]Man(b1-4)GlcNAc(b1-4)[Fuc(a1-6)]GlcNAc
# Summary of the method: as §1
# [20] = biological target: Gal(b1-3)GlcNAc(b1-6)[Gal(b1-3)]GalNAc
# Summary of the method: as §1
# [21] = biological target: Gal(b1-3)GlcNAc6S
# Summary of the method: as §1
# [22] = biological target: Gal(b1-3)[Neu5Ac(b2-6)]GalNAc
# Summary of the method: as §1
# [23] = biological target: Gal(b1-4)Gal
# Summary of the method: as §1
# [24] = biological target: Gal(b1-4)GlcNAc(b1-2)Man(a1-3)Man(b1-4)GlcNAc(b1-4)GlcNAc
# Summary of the method: as §1
# [25] = biological target: Gal(b1-4)GlcNAc(b1-2)Man(a1-3)[Gal(b1-4)GlcNAc(b1-2)Man(a1-6)]Man(b1-4)GlcNAc(b1-4)GlcNAc
# Summary of the method: as §1
# [26] = biological target: Gal(b1-4)GlcNAc(b1-2)[Gal(b1-4)GlcNAc(b1-4)]Man(a1-3)[GlcNAc(b1-4)][Gal(b1-4)GlcNAc(b1-2)[Gal(b1-4)GlcNAc(b1-6)]Man(a1-6)]Man(b1-4)GlcNAc(b1-4)GlcNAc
# Summary of the method: as §1
binder,measurement,setting,value
B1,glycan array binding signal (z-score),[1],-0.116
same,glycan array binding signal (z-score),[2],-0.222
same,glycan array binding signal (z-score),[3],-0.215
same,glycan array binding signal (z-score),[4],2.47
same,glycan array binding signal (z-score),[5],3.08
same,glycan array binding signal (z-score),[6],3.12
same,glycan array binding signal (z-score),[7],4
same,glycan array binding signal (z-score),[8],3.46
same,glycan array binding signal (z-score),[9],3.25
same,glycan array binding signal (z-score),[10],-0.299
same,glycan array binding signal (z-score),[11],-0.297
same,glycan array binding signal (z-score),[12],-0.27
same,glycan array binding signal (z-score),[13],-0.098
same,glycan array binding signal (z-score),[14],-0.129
same,glycan array binding signal (z-score),[15],-0.187
same,glycan array binding signal (z-score),[16],-0.261
same,glycan array binding signal (z-score),[17],-0.287
same,glycan array binding signal (z-score),[18],-0.21
same,glycan array binding signal (z-score),[19],-0.203
same,glycan array binding signal (z-score),[20],-0.215
same,glycan array binding signal (z-score),[21],-0.226
same,glycan array binding signal (z-score),[22],-0.305
same,glycan array binding signal (z-score),[23],-0.215
same,glycan array binding signal (z-score),[24],-0.275
same,glycan array binding signal (z-score),[25],-0.13
same,glycan array binding signal (z-score),[26],-0.041
